KCNQ2 enhance: enhances the rat KCNQ2 potassium channel; B-score at 10 µM; O88943; 0.54% of 310,000 active; CHO-K1 KCNQ2, FluxOR thallium flux fluorescence; stronger effect = higher value;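 active means fluorescence ratio B-score at least 3 SD of library B-scores, with initial fluorescence B-score within 3 of them, cut at about 5.3 in these data; same plate scores as AID 2156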;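 further: B-score of peak minus minimum over baseline fluorescence ratio after K+ and Tl+ stimulus; positive B-score means potentiation of KCNQ2 with more thallium influx and brighter signal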
Target sequence (O88943 whole entry, looked up): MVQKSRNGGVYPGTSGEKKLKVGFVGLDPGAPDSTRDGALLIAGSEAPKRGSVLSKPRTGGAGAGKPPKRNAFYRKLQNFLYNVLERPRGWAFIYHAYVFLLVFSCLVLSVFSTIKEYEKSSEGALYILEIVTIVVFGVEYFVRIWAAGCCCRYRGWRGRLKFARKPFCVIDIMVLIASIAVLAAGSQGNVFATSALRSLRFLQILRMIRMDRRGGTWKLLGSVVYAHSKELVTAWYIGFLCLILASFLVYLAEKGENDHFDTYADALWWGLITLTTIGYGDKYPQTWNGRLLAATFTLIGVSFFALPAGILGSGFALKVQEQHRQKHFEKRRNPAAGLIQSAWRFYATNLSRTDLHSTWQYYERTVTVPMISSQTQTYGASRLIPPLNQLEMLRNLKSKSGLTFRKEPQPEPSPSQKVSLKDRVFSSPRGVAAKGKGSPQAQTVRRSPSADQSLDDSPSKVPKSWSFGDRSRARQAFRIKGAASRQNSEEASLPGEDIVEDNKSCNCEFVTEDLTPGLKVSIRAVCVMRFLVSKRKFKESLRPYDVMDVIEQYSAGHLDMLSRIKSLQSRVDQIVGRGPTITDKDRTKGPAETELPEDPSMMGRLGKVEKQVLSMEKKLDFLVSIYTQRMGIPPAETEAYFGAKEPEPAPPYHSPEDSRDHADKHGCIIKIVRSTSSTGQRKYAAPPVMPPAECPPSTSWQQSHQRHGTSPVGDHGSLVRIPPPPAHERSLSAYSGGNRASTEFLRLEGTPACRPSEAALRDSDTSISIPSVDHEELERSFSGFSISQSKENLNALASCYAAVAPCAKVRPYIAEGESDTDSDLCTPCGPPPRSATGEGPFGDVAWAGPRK
KCNQ2 inh: KCNQ2 (rat) channel inhibition. O88943. CHO-K1 KCNQ2, FluxOR thallium flux, 20 min; stronger effect = lower value. B-score at 10 µM. 1.1% of 310,000 active;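 active means fluorescence ratio B-score at most minus 3 library SDs, with starting brightness B-score within 2 library SDs, cut at about -5.5 in these data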
Kir21 confirm: confirmation of mouse Kir2.1 potassium channel inhibitors. shares compounds with KCNQ2 enhance. Kir2.1-expressing cells, FluxOR thallium flux fluorescence; stronger effect = lower value. Tl flux remaining, % of negative control (stronger effect = lower value), % at 10 µM. 41% of 2,300 active. AID 2032;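 active means Primary-screen hit whose thallium flux fell at least 3 control SD below untreated wells in both duplicates, with normal baseline fluorescence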;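 further: 0% = blank wells without stimulus and 100% = stimulated no-compound controls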
HEK293 ctr: counter-screen for Kir2.1 inhibitors: effect in parental HEK293 cells. shares compounds with KCNQ2 enhance. FluxOR thallium flux fluorescence; 0% = unstimulated blank wells. FluxOR signal as % of negative control (100 = no effect), % at 10 µM. 19% of 2,300 active. AID 2105;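 active means dye signal at least 3 control SD above or below untreated wells in both duplicates, raw fluorescence within 3, either direction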;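 further: percent is based on the flux ratio of peak minus minimum fluorescence over baseline F0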
CHO-K1 ctr: counter-screen for KCNQ2 potentiators: effect in parental CHO-K1 cells; shares compounds with KCNQ2 enhance; FluxOR thallium flux fluorescence; zero = vehicle mean+3SD, 100% = vehicle-minus-blank window; activity increase over 3SD of controls, % at 10 µM; 43% of 1,200 active; AID 2282;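 active means signal rise of at least 3 SD above the untreated control mean, in both duplicate wells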;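 further: counter screen of KCNQ2 potentiator hits so any rise reflects channel-independent effects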
KCNQ1 sel pot: tests whether KCNQ2 potentiators also act on human KCNQ1 | shares compounds with KCNQ2 enhance | CHO KCNQ1 stable, FluxOR thallium flux fluorescence; beyond 3SD, as % of vehicle-control signal | activation over 3SD threshold, % at 10 µM | 28% of 1,200 active;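 active means fluorescence ratio rise of at least 3 SD of vehicle wells above their mean, in both replicate wells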;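 further: 0% = vehicle mean plus 3 SD and 100% = vehicle minus unstimulated blank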
KCNQ2 pot conf: confirmation of rat KCNQ2 potassium channel potentiators | shares compounds with KCNQ2 enhance | CHO-KCNQ2 cells, FluxOR thallium flux fluorescence | potentiation, less the hit threshold, % at 10 µM | 68% of 1,200 active | AID 2287;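 active means fluorescence ratio rising 3 SD or more over the vehicle control mean in both replicates, plus primary screen hit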;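 further: peak minus minimum thallium fluorescence divided by baseline after K/Tl stimulus; 0% = vehicle mean plus 3 SD and 100% = vehicle minus unstimulated blank difference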
Kir21 spec: selectivity of KCNQ2 potentiators: effect on mouse Kir2.1 | HEK293 Kir2.1, FluxOR thallium flux fluorescence | shares compounds with KCNQ2 enhance | activity over 3SD threshold, % at 10 µM | 2% of 1,200 active | AID 2345;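 active means fluorescence ratio rise of at least 3 SD above the vehicle-control mean, seen in both replicates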;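 further: 0% = vehicle mean plus 3 SD and 100% = vehicle minus no-stimulus blank window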
KCNQ2 W236L MoA: rat KCNQ2 W236L mutant potentiation by KCNQ2 potentiators. current increase over 3SD of negative controls (%), stronger effect = higher value, % at 25 µM. shares compounds with KCNQ2 enhance. 10% of 940 active. CHO KCNQ2-W236L, automated patch clamp current;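 active means current increase at least 3 SD of the untreated controls above them in both duplicate recordings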
* hit, by the source's call; i = inactive; nt = no result given. The list is not random: actives were taken first. Their share in the collection is about 1.6%.

SMILES	KCNQ2 enhance	KCNQ2 inh	Kir21 confirm	HEK293 ctr	others
Nc1c2c(nc3ccccc13)N(C1CCCCC1)CC2	0.77	i	nt	nt
CCC(=O)Nc1ccc(NC(=O)C23CC4CC(CC(C4)C2)C3)cn1	nt	i	nt	nt
CCOc1ccc(CC(=O)NNC(=S)NC)cc1Br	nt	i	nt	nt
CC[n+]1c(/C=C/c2ccc(OC)c(OC)c2)ccc2ccccc21	nt	i	nt	nt
CCC1(c2ccc(F)cc2)NC(=O)N(CC(=O)Nc2cc(S(=O)(=O)N(C)C)ccc2Cl)C1=O (stereo not given)	0.2	i	nt	nt
COc1ccccc1Nc1nc(NCCO)c2ccccc2n1	0.03	i	nt	nt
COc1ccc(S(=O)(=O)Nc2cc3c4c(oc3c3ccccc23)CCCC4=O)cc1	nt	i	nt	nt
CC(C(=O)c1ccccc1)[n+]1cccc(Br)c1 (stereo not given)	0.02	i	nt	nt
Cc1ccc(C(C)NC(=S)NCc2ccc(F)cc2)cc1C (stereo not given)	8.1*	i	68%*	i	CHO-K1 ctr=0.0*;KCNQ1 sel pot=45*;KCNQ2 pot conf=33*;Kir21 spec=-73;KCNQ2 W236L MoA=i
COC(=O)C(Cc1ccc(O)cc1)NC(=O)C(CC(=O)OC(C)(C)C)NC(=O)OC(C)(C)C (stereo not given)	0.65	i	nt	nt
CSc1nnc(NC(=O)c2nc(S(=O)(=O)Cc3ccccc3)ncc2Cl)s1	14*	i	i	i	CHO-K1 ctr=23*;KCNQ1 sel pot=18*;KCNQ2 pot conf=83*;Kir21 spec=-48;KCNQ2 W236L MoA=32%*
Clc1ccccc1OCCCn1ccnc1	1.1	i	nt	nt
COc1ccc(S(=O)(=O)N2CCCCCC2)cc1C(=O)N(C)Cc1cccs1	1.4	i	nt	nt
O=[N+]([O-])c1ccc(Sc2nccn2Cc2ccccc2)c([N+](=O)[O-])c1	nt	i	52%*	i
N#CCCn1cc(C=O)c(-c2cccs2)n1	1.5	i	nt	nt
COc1ccc([N+](=O)[O-])cc1N(CC(=O)NCCC1=CCCCC1)S(C)(=O)=O	nt	i	nt	nt
CCOc1ccccc1OCCCC(=O)N(CC)CC(=O)Nc1c(F)cccc1F	1.5	i	nt	nt
COc1ccc(CNC(=O)c2csnn2)cc1	nt	i	nt	nt
COC(=O)C(C)(C)ONC(=O)Nc1ccc(C)cc1	nt	i	nt	nt
CCOC(=O)c1cnc2c(-c3ccccc3OC)c(C)nn2c1C	0.02	i	nt	nt
CCn1c(C)c(C)c2cc(C(=O)N3CCCC3)ccc21	0.37	i	nt	nt
CC(C)(C)c1ccc(OCCC(=O)NCC(c2cccs2)N2CCOCC2)cc1 (stereo not given)	7*	i	nt	nt	CHO-K1 ctr=-9;KCNQ1 sel pot=123*;KCNQ2 pot conf=19*;Kir21 spec=-60;KCNQ2 W236L MoA=i
CCOC(=O)C1CCCc2c1[nH]c1c(C(N)=O)cccc21 (stereo not given)	9.7*	i	i	i	CHO-K1 ctr=3.7*;KCNQ1 sel pot=-15;KCNQ2 pot conf=34*;Kir21 spec=-48;KCNQ2 W236L MoA=i
COC(=O)c1sc(NC(=S)NC(=O)c2ccccc2C)nc1C	12*	i	i	302%*	CHO-K1 ctr=-4;KCNQ1 sel pot=33*;KCNQ2 pot conf=47*;Kir21 spec=-37;KCNQ2 W236L MoA=i
CC(=O)N1CCn2c3c(c4cc(C)ccc42)CCCC31 (stereo not given)	0.68	i	nt	nt
SMILES	KCNQ2 enhance	KCNQ2 inh	Kir21 confirm	HEK293 ctr	others
CCS(=O)(=O)n1nc(NCc2cccc(OC)c2)nc1NCc1cccc(OC)c1	15*	i	nt	nt	CHO-K1 ctr=78*;KCNQ1 sel pot=-7;KCNQ2 pot conf=-25;Kir21 spec=-50
CCc1ccc(O)c(N=Cc2cccc(C)c2O)c1	7.5*	i	i	i	CHO-K1 ctr=-19;KCNQ1 sel pot=-12;KCNQ2 pot conf=17*;Kir21 spec=-20;KCNQ2 W236L MoA=i
CCCn1nc(NC(=O)CC(C)C)c2cc3cccc(C)c3nc21	5.3*	i	i	i	CHO-K1 ctr=-19;KCNQ1 sel pot=-32;KCNQ2 pot conf=-20;Kir21 spec=-41
Cc1ccccc1OCCSc1nnc(C)n1-c1ccccc1	nt	i	46%*	i
O=C(CCCCCCCCC(=O)N/N=C/c1ccco1)N/N=C/c1ccco1	0.39	i	nt	nt
CN1CCC(N(C)C(=O)c2cc(=O)c3ccccc3o2)CC1	nt	i	i	i
COc1ccc(/C=N/c2sc3c(c2C#N)CCN(Cc2ccccc2)C3)c(O)c1	nt	i	nt	nt
N#Cc1ccsc1NC(=O)C1CCCN1S(=O)(=O)c1cccs1 (stereo not given)	nt	i	nt	nt
CC(=O)N1c2ccc(S(=O)(=O)N3CCCCC3)cc2CC1C(=O)NCc1cccc(Cl)c1 (stereo not given)	0.26	i	nt	nt
O=C(Nc1sc2c(c1C(=O)O)CCC2)c1ccccc1	1.4	i	nt	nt
COC(=O)C1(C)NC(c2ccccc2C)C2C(=O)N(c3ccccc3)C(=O)C21 (stereo not given)	0.15	i	nt	nt
COc1cccc(CNCC(O)(c2ccc(Cl)cc2)c2ccc(Cl)cc2)c1	nt	i	nt	nt
Cc1cc(Cl)c(S(=O)(=O)N2CCCC2)cc1OCC(=O)NC1CCCCC1	27*	i	i	139%*	CHO-K1 ctr=-17;KCNQ1 sel pot=-5;KCNQ2 pot conf=133*;Kir21 spec=-48;KCNQ2 W236L MoA=i
Cc1nn(-c2ccccc2)c2ncc(C(=O)c3cc(Cl)ccc3O)cc12	nt	i	nt	nt
CN1CCN(CCCN2c3ccccc3Sc3ccc(Cl)cc32)CC1	-9.1	-9.1*	14%*	i
N#Cc1ccccc1N=C1CCCN1Cc1ccccc1	nt	i	nt	nt
CCC1CCCCN1CCCNC(=O)c1ccc2c(c1)N(Cc1ccc(F)cc1)C(=O)c1ccccc1S2=O (stereo not given)	nt	i	nt	nt
COc1ccc(CCNC(=O)CCc2cn(C)c3ccccc23)c(OC)c1OC	1.7	i	nt	nt
CCCN1C(=O)/C(=C/c2ccco2)SC1=Nc1ccc(OC)cc1	nt	i	nt	nt
CC(=O)N1CCN(c2ccccc2NC(=O)c2ccco2)CC1	2.6	i	nt	nt
O=C(NC(=S)N(Cc1ccccc1)Cc1ccccc1)c1ccccc1F	11*	i	i	218%*	CHO-K1 ctr=110*;KCNQ1 sel pot=-1;KCNQ2 pot conf=22*;Kir21 spec=-40;KCNQ2 W236L MoA=i
CCN(CCNC(=O)c1ccc(C#N)cc1)c1cccc(C)c1	nt	i	nt	nt
OC1(c2ccc(Br)cc2)CCN(Cc2cccc(Br)c2)CC1	nt	i	20%*	i
Cc1ccc(OCC(O)Cn2c(N3CCCCC3)nc3c2c(=O)[nH]c(=O)n3C)cc1C (stereo not given)	nt	i	nt	nt
CCCN(c1nc(C)cc(OC)n1)S(=O)(=O)c1ccccc1	nt	i	50%*	i
C=CCN(CC=C)C(=S)NC(=O)/C=C/c1ccccc1	0.7	i	nt	nt
O=C(Cc1sc(-c2ccccc2)nc1-c1ccccc1)Nc1ccccc1	0.16	i	nt	nt
COc1cc(OC)c(OC)cc1CNc1cc(C)ccc1OC	nt	i	54%*	i
